This passage reports activation and Potency results from PubChem BioAssay (NCATS).

Values joined by “and” are separate entries in the source; they are usually repeats but may differ in a detail not shown here. Equal values may be shown once. Records with an inconclusive call do not appear. More than one record can exist for a structure, and the calls need not agree. Active and inactive are the calls of the source. The call rests on the fitted dose curve; in most records, active means well fitted activation curve with a large enough effect in the signal ratio; inconclusive means small, poorly fitted or top-dose-only effect, or a change in a side signal; inactive means flat fitted curve, though single readings scatter; the % refers to the signal ratio.
Potency means the concentration at half of the fitted maximal effect.

The experiment can be described thus: qHTS assay for small molecule activators of the nuclear factor-kappa B (NF-kB) signaling pathway (AID 651749). On activation: series mostly up to about 77 µM; % of control where 0% means no effect. The settings on record: NF-kB-bla ME-180 cells, beta-lactamase FRET ratio, 16 h; activation: hits give high values. From the text: National Center for Advancing Translational Sciences [NCATS] NIH Chemical Genomics Center [NCGC] U.S. Environmental Protection Agency [EPA] National Institutes of Environmental Health Sciences [NIEHS] National Toxicology Program [NTP] Assay Overview: Transcription factors and their stimulated target gene expression play pivotal roles across many cellular processes including responses to environmental stimuli. Proper regulation of associated pathways is critical to maintain cell health and function. Constitutive activation of transcription factor pathways has been implicated in tumors as it may block cellular functions such as apoptosis and lead to invasion and metastasis. One important transcription factor that stimulates gene expression in response to cytokines, UV radiation, and other stimuli is nuclear factor-kappa B (NF-kB). To measure activation of the NF-kB pathway, the NF-kB-bla ME-180 cell line stably expressed beta-lactamase reporter gene under the regulation of a NF-kB response element was obtained from Invitrogen. This assay allows measurement of the NF-kB pathway activity induced by compounds in a ME-180 cell line. This system quantitates NF-kB activity using a FRET-based assay system where beta-lactamase expression disrupts FRET, allowing for fluorescent measurement of activity.
Assay Protocol Summary: For toxicology screening, 2,000 cells in 5 uL/well were dispensed into black, clear-bottom 1536-well plates using a Multidrop Combi (Thermo Scientific) dispenser. Following transfer of 23 nL compound or DMSO vehicle by a pin tool, the plates were incubated 16 hr at 37C and 5% CO2.
On to `CC(C)(OO)c1ccccc1`, for which the activation was -2.1% (inactive) and -0.395% (inactive). Consider `CCCCOC(=O)c1ccccc1C(=O)OCCCC`, for which the activation was -1.75% (inactive) and -1.98% (inactive). As to `O=[N+]([O-])c1ccc(Cl)c(Cl)c1`, the activation was -0.387% (inactive). As for `ClC1=C(Cl)C2(Cl)C3C4CC(C5OC45)C3C1(Cl)C2(Cl)Cl` (stereo not given), the activation was -0.275% (inactive).

Turning to `Cc1ccc2ccccc2c1`, the activation was -0.574% (inactive). On to `Brc1ccc(Oc2cc(Br)c(Br)cc2Br)c(Br)c1`, for which the activation is 0.934% (inactive) and 2.14% (inactive) and 2.73% (inactive).

Regarding `C=CCOC(C)=O`, the activation was -0.256% (inactive). As for `C=C(C)C(=O)OCC1CO1` (stereo not given), the activation is 0.768% (inactive).

For `CC(C)OC(=O)Nc1cccc(Cl)c1`, the activation was 0.165% (inactive). As for `Nc1ccc(Br)cc1`, the activation was -0.0985% (inactive).

Take `S=C=Nc1cccc2ccccc12`: the activation was 2.04% (inactive). Still for that read-out and setting: for `Nc1c(Cl)c(Cl)nc(C(=O)O)c1Cl` the value was -0.763% (inactive) and -1.51% (inactive) and -1.13% (inactive); for `N#Cc1c(Cl)cccc1Cl`, -0.285% (inactive); for `Clc1nc(Cl)nc(Cl)n1`, 0.499% (inactive) and 0.444% (inactive). Regarding `Brc1ccccc1`, the activation is 1.07% (inactive) and -1.27% (inactive).

For the molecule `ClC(Cl)=C(Cl)Cl`, the activation is 0.509% (inactive) and -0.543% (inactive).

`C/C=C/c1ccc2c(c1)OCO2`: the activation was -1.42% (inactive). Turning to `ClC(Cl)=C(c1ccc(Cl)cc1)c1ccc(Cl)cc1`, the activation was 0.128% (inactive) and -1.11% (inactive) and 0.0255% (inactive). `N#CCCCl`: the activation was -0.282% (inactive) and -0.0737% (inactive). As to `NC(=S)Nc1ccccc1`, the activation was -0.0044% (inactive) and -1.03% (inactive) and -0.459% (inactive).

For `Cc1ccc(O)c(C)c1`, the activation is 0.131% (inactive) and -0.324% (inactive) and 1.7% (inactive). As for `CCCCOCCOP(=O)(OCCOCCCC)OCCOCCCC`, the activation was -1.15% (inactive) and -0.483% (inactive). Same read-out and setting: for `CNC(=O)Oc1cccc2c1OC(C)(C)O2` the value was -0.841% (inactive); for `CCS(=O)CCSP(=O)(OC)OC` (stereo not given), -0.59% (inactive). For `CCCSC(=O)Cl`, the activation is -0.498% (inactive). Same read-out and setting: for `CCCCCCCCCc1ccc(O)cc1` the value was 1.31% (inactive); for `CCSC(=O)Cl`, -1.04% (inactive). As to `C=CC(N)=O`, the activation is -0.549% (inactive) and 0.0148% (inactive) and 0.73% (inactive). With `ClC1=C(Cl)C2(Cl)C3C(Cl)C=CC3C1(Cl)C2(Cl)Cl` (stereo not given), the activation was 1.89% (inactive). On to `c1ccc(-c2ccccc2)cc1`, for which the activation was 0.41% (inactive) and 0.224% (inactive). On to `Clc1nc(Cl)nc(Nc2ccccc2Cl)n1`, for which the activation is 0.657% (inactive) and the Potency is 25.1 µM (active). In the case of `O=[N+]([O-])c1cccc2ccccc12`, the activation is -0.404% (inactive) and -0.717% (inactive). Still for that read-out and setting: in the case of `O=C(Cl)/C=C/C(=O)Cl` it was 2.63% (inactive); in that of `Cc1cccc([N+](=O)[O-])c1`, -0.494% (inactive) and -2.2% (inactive). Same read-out and setting: in the case of `C[C@H]1CCCC(=O)CCC/C=C/c2cc(O)cc(O)c2C(=O)O1` it was -2.55% (inactive) and -2.52% (inactive) and -4.61% (inactive). Turning to `CC(Cl)Cl`, the activation was 3.47% (inactive). Regarding `c1nc[nH]n1`, the activation was 0.14% (inactive).

In the case of `CC(C)(c1ccccc1)c1ccc(O)cc1`, the activation was -0.397% (inactive) and -3.49% (inactive). Regarding `Nc1ccccc1Cl`, the activation was 0.524% (inactive).
